Measured values published in PubChem BioAssay AID720553 (National Center for Advancing Translational Sciences (NCATS), 2013).
The whole screen tested about 340,000 compounds, of which about 3,300 (0.97%) were called active. The entries come from a sample that favours actives as a whole. A number with no mark means an inactive call.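 The calls were made as follows: active = maximum activity change below -70%; inconclusive = maximum activity change from -70% to -50%; inactive = maximum activity change above -50%.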

system: Potassium voltage-gated channel subfamily H member 2, brain isoform KCNH2 3.1 (human); test: qHTS for Inhibitors of KCHN2 3.1: Mutant qHTS; conditions: U2OS KCNH2 3.1, thallium flux FluxOr; active compounds read low
Procedure, shortened: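 Kinetic fluorescence (2 min after stimulation buffer) measures Tl+ influx through KCNH2 3.1 expressed by viral transduction in U2OS cells; the rate constant is normalized against DMSO controls serving as positive and negative references.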
% is scaled to controls: 0 for no effect and ±100 for the full control effect.

SMILES | activity change
Cc1noc(C)c1COc1cccc(C(=O)Nc2cccnc2)c1 | 5.81%
COc1ccc(OC)c(NC(=O)C2CCCN2S(=O)(=O)c2ccc3c(c2)CC(C)N3C(C)=O)c1 (stereo unspecified) | 12.8%
CC1(C2CC2)NC(=O)N(CC(=O)N2CCN(c3ccccc3F)CC2)C1=O (stereo unspecified) | 3.05%
CCn1c(CSCc2c(Cl)cccc2Cl)n[nH]c1=S | -10.5%
COc1ccc(/C=C(\NC(=O)c2ccccc2)C(=O)NCCN2CCOCC2)cc1OC | -4.51%
Cc1nn(-c2ccccc2)c2c1C(=O)NC(=O)C(C)(C)C2 | -21.5%
Cc1cccc(NC(=O)CSCC(=O)Nc2nnc(C3CC3)s2)c1 | -6.65%
CCOc1ccc(NC(=O)N2CCN(CC)CC2)cc1 | 10.1%
O=C(CCN1CCN(C/C=C/c2ccccc2)CC1)Nc1ccccc1Cl | -111% (active)
COc1cccc(CC2(CO)CCCN(CC3=Cc4cc(OC)ccc4OC3)C2)c1 (stereo unspecified) | -14.2%
CCCCN(C(C)=O)c1ccc2c(c1)C1CC2CCN1Cc1ccccc1 (stereo unspecified) | 0.966%
CCN(CC(=O)Nc1ccc(NC(C)=O)cc1)C(=O)C1CC(=O)N(c2ccc3c(c2)OCCO3)C1 (stereo unspecified) | 0.735%
O=C(Cc1cccs1)Nc1nnc(C2CC2)s1 | -217% (active)
COc1ccc([C@H]2N[C@]3(CCCN(Cc4ccco4)C3=O)[C@H]3C(=O)N(C)C(=O)[C@@H]23)cc1 | -5.99%
COc1ccc(-c2csc(Nc3cccc(C)n3)n2)cc1OC | -0.0615%
CCOC(=O)c1c(NC(=O)COC(=O)c2ccc(S(=O)(=O)C(F)F)cc2)sc(C(=O)N(C)C)c1C | -12.2%
CCCCN1C(N)=NC[C@@H]1Cc1ccccc1 | 12.8%
C#CC(CCN1CCCCC1)(OC)c1ccccc1 (stereo unspecified) | 58.1%
CC(C)Oc1ccc(CCc2n[nH]c(=S)n2Cc2ccccc2)cc1 | 3.01%

SMILES | activity change
C=C(C)COc1ccc(-c2nc(N)ncc2-c2ccccc2OC)c(O)c1 | -6.62%
Cc1ccc2c(CN3CCN(S(=O)(=O)c4ccccc4C(F)(F)F)CC3)cc(=O)oc2c1 | -74.7% (active)
O=C(Nc1nonc1-c1ccc(Cl)cc1)c1ccco1 | -7.1%
COc1ccc(/C=C2\SC(=S)N(CCC(=O)N3CCOCC3)C2=O)cc1OC | -2.83%
O=C(Oc1ccc(Br)cc1C(=S)N1CCOCC1)c1cccc([N+](=O)[O-])c1 | -8.06%
CCOC(=O)C=Cc1ccc(C(=O)OCC)[nH]1 | 6.88%
Cc1ccc(-n2c(SCC(=O)Nc3ccc4c(c3)OCO4)nnc2-c2ccoc2C)cc1 | -79.7% (active)
Cc1noc(/C=C/c2ccco2)c1S(=O)(=O)N1CCC(C(=O)Nc2ccc(Cl)cn2)CC1 | -73.5% (active)
Cn1c(SCC(=O)N2CCCc3ccccc32)nc2ccccc2c1=O | -2.54%
CN(C)CCNC(=O)/C(=C/c1cccc([N+](=O)[O-])c1)NC(=O)c1ccccc1 | -83.8% (active)
Cc1ccc(-c2ccc(C3=CC(=O)CC(C)(C)C3=O)cc2)cc1 | -9.04%
O=C(Nc1ccccc1-c1ccccc1)c1cccs1 | 3.41%
Cc1cccc(S(=O)(=O)N(C)C[C@H]2OCc3cnnn3CCCC(=O)N([C@@H](C)CO)C[C@H]2C)c1 | 36.2%
CC(C)C1C2=C(CC(C)(C)CC2=O)ON1c1ccccc1 (stereo unspecified) | -4.1%
COCOCCn1cc(CN2CCS(=O)(=O)N(Cc3ccc(-c4ccccc4)cc3)C(CC(C)C)C2=O)nn1 (stereo unspecified) | -28.9%
CCn1c(-c2cccnc2Cl)nc2cc(C)c(C)cc21 | 1.97%
Cc1ccc(C)c(NC(=S)NNC(=O)c2csc(C)c2)c1 | -0.222%
NS(=O)(=O)c1ccc(-c2ccc(/C=C3\SC(=O)NC3=O)o2)cc1 | 14.4%
O=C(Nc1nnc(-c2ccccc2)o1)c1cc(-c2cccs2)nc2ccccc12 | -3.38%

SMILES | activity change
CC(C)c1c(C(=O)N/N=C/c2ccc(-c3ccccc3)cc2)nnn1-c1nonc1N | -1.92%
Cc1ccccc1Nc1nc(N)nc(CN2CCN(c3ccccn3)CC2)n1 | -0.0863%
CCCCC(=O)Nc1ccc(C(=O)NCCCn2ccnc2)cc1 | 4.23%
COc1ccc(-c2nc(N)ncc2-c2ccc(Cl)cc2)c(O)c1 | -191% (active)
O=S(=O)(c1cccc(C(F)(F)F)c1)N1c2ccccc2-n2cccc2C1c1cccnc1 (stereo unspecified) | -17.4%
COc1cccc(N2CC(NS(=O)(=O)c3cccs3)CC2=O)c1 (stereo unspecified) | -5.41%
CC1CN(C(=O)CCC(=O)NCc2cccnc2)c2ccccc2O1 (stereo unspecified) | 27.3%
CSCCC(NC(=O)COc1ccccc1)C(=O)OCCOc1ccc(F)cc1 (stereo unspecified) | -11.8%
CCC(=O)c1ccc(OCC(O)CN2CCN(c3cccc(C(F)(F)F)c3)CC2)cc1 (stereo unspecified) | -77.4% (active)
CC1CN(C(=O)CCC(=O)NC2CCN(Cc3ccccc3)CC2)c2ccccc2O1 (stereo unspecified) | -0.725%
Cn1c(=N)n(CC(O)c2cccs2)c2ccccc21 (stereo unspecified) | -1.02%
N#Cc1ccc(CN2CCN(CC(=O)Nc3ccccc3C(=O)NC3CC3)CC2)cc1 | -103% (active)
COc1ccccc1C(=O)NC(=S)Nc1ccc(N2CCOCC2)cc1 | 6.65%
C[C@@H]1CN([C@@H](C)CO)C(=O)CCCn2nncc2CO[C@H]1CN(C)Cc1ccc(C(F)(F)F)cc1 | 15.2%
COc1ccc(S(=O)(=O)N2CCC(C(=O)NCCC(=O)NCCc3cccc(F)c3)CC2)cc1 | -0.519%
CC1(C)Cc2cccc(OCC(=O)NCc3ccccc3)c2O1 | 0.403%
Cc1nc(N2CCC(C)CC2)c2c(C)c(C(=O)Nc3cc(F)ccc3C)sc2n1 | -5.3%
COc1ccc(-n2cc(CNC3CCOCC3)c(-c3cccc(F)c3)n2)cc1 | -75% (active)
